# Measurements published in the supplement of paper PMC11417369.
# Whole data set: some 25,000 sequences, median “ln(normalized median fluorescence intensity)” near 7.1, cut for the highest 2% near 10. The full list was thinned out, with the highest values kept by preference.
# Tested on: PfSIP2 AP2 domain 1 (GST-tagged)
# Assay: gcPBM binding intensity (ln(normalized median fluorescence intensity)); higher = stronger DNA binding
# Summary of the method: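 Probes on an Agilent 4 × 180k array were primer-extended, double-stranded and 36 bp long, taken from intergenic genomic regions, with negative controls added. GST-tagged P. falciparum DNA-binding domains from E. coli, about 25 μg on average, were applied to the array for 1 h in 1× PBS containing 1% milk, 0.2 mg/ml BSA, 0.5% salmon testes DNA and 0.03% Triton X-100. Binding intensity, obtained after Alexa488 anti-GST antibody detection and a 488 nm scan, is the highest Masliner-normalised natural-log median intensity across replicate spots of either probe orientation.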
row,Sequence,gcPBM binding intensity (ln)
1,AAAAAAATAAGGTGCACACAAAAAAAAAAAAAAAAA [CACACA_site812],12.4
2,TGAATATGTAAATGCACACCAAAAAAAAAAAAAAAA [CACACA_site3566],7.29
3,TATCCCCTTGTCCATATTAATTGTGACATCATATAT [XGTACX_negctrl_site9],7.09
4,GTATATAATTTATGTGCACACACTCCTATTTTTAGC [CACACA_site49],8.89
5,AATCATAAACATTATGCACACAAAAATAAAAAAAAA [CACACA_site8289],7.36
6,ATATATTTTTTTTCTTCACACACATGAATTATATAT [CACACA_site9053],7.45
7,TTTTTATTTATATGATACTTATATATATATATATAT [CACACA_negctrl_site462],9.5
8,TGTGCGGAAATAAGTGCACACATAGATATCTGTATT [CACACA_site5935],10.9
9,GTAATAAGAATTATAGTGCAATGTAATACATTTATA,7.97
10,TTTTTATTTTTTTATTTCTTATCAAATAAAATATAT [XGTACX_negctrl_site537],6.84
11,TTATACAGATATTTAACACACATTTTATAAAGTGCC [CACACA_site4851],6.87
12,GCTATTTATTTATATTGTACTTTTTTTTTTTTTTTT [XGTACX_site3624],7.67
13,TTTTCATTTGTGACAGTGCAAAATGTTATATTAAAA [GTGCAC_site9647],8.57
14,TACATACATATATTATGTACATATTTTATTTTTATT [XGTACX_site1642],7.08
15,CTCCTCATATAATTTTGTACATAAAAAATTACCATT [XGTACX_site3879],7.31
16,TTTTTCATATGACACACACACAAAAATAATGTGGAA [CACACA_site7692],6.99
17,ATTTTTCTAAAATACTGTACAAAGGTGCATAAAAAG [XGTACX_site4425],11.5
18,TATATATATATATATGCATGTACATATATTTGTTAT [TGCATGCA_site379],9.76
19,ATTATTAAAAATATGGGTACATATTATTGTTATATA [XGTACX_site1958],6.89
20,TACATGTATAATATAATACACACTATATAATATACA [CACACA_site2239],6.92
21,GTAGACATTATAATGGTGCAAAAAAATTAACAAAAA [GTGCAC_site9891],10.5
22,TGTTAAAAAATGGATGCACACATTAAATAAAAAGTA [CACACA_site1660],8.9
23,CCTTTATAAAAAAGTAGTACACAATGAATTTATAAT [XGTACX_site5523],7.1

row,Sequence,gcPBM binding intensity (ln)
1,AAAAACAAACTGTGCATGCACCAAAAAAAAAAAAAA,10.4
2,TTTGTTCTTTTTGAAGTGCACTGAAATATAACAAAA,10.7
3,AATTTTGTATAGGTATCACACATGAAATATATTATT [CACACA_site5526],6.98
4,TAAATATATATATATAGTACAATATAATTATGATAT [XGTACX_site258],7.24
5,GTACACCTATAATATACACACAACAAATATGCACAT [CACACA_site6603],8.84
6,TATATATATATATTCACACATAAAAATAAAATAAAA [CACACA_site4774],8.88
7,ATTATATCATCTAAAACATGCACACATATGTACTCT [TGCATGCA_site949],7.12
8,AGATCATAATATTATACACACATTATGTATATGTAA [CACACA_site1490],6.84
9,CGGACATACATAGGAACATGCAAAATTTTTTATTTT [TGCATGCA_site575],6.78
10,TGAATAATCAATAGTACACACATATAAATATATATA [CACACA_site2813],7.28
11,TATTTTCTCGTTTGCATGCACCTTATTTTATGTGGT [GTGCAC_site9470],10.8
12,TAAAAAAAATCATTCACACATATATGAAAAAAAAAA [CACACA_site5546],6.72
13,AAAAAAAAAAAAAAAGGTACAGTAAAAAATTCCTCT [XGTACX_site5947],7.41
14,CATATATATTTTATATGTACATATATATTTTATATA [XGTACX_site8665],7.03
15,TATAATATAATATATGCACACAAATATGTATATATG [CACACA_site8664],7.15
16,TACATAAACTTTATAACACACACTTATATATATATA [CACACA_site1106],9.34
17,TTATTTTCTTTCTATGCACACGCACGTATTTGCCCA [CACACA_site9104],7.91
18,ATTCTAAATATCAGTGCACACATTTCTACGCAAAGT [CACACA_site474],9.9
19,ATATAGGTAAAAAGTATACACACGTTGACACATTCT [CACACA_site1199],6.95
20,TGTATGTTTGGGTGCACACATAAATATTATATATAG [CACACA_site3397],12.2
21,TACGTCTTTTTTTTGGTGCATAATTTTTTTGTACAA,10.9
22,ATATACATATCAATGTAATATTATATACTTTTTTAG [CACACA_negctrl_site816],6.77
23,AATATTTTATTTTGGGTGCAAAAGAATATTATTTCA,10.4
